# Sampled rows, rich in hits. Any-hit rate of the full collection: about 4%.
# Measles CPE – compounds protecting cells from measles virus cytopathic effect, primary screen, measles RdRp inhibitor project, single point, MLSMR library, absorbance; Measles virus-infected cells, CPE protection; protection (pct of control), % at 4 µM; 140,000 compounds, 1.5% hits; AID 841, 2007; in the data active = protection mostly above about 24%, no sharp cut-off; inactive = mostly below about 26%
# Cl transport mod – KCC2 cotransporter modulators, thallium flux, primary screen, cell-based, HEK293 KCC2, FluoZin-2 fluorescence, MLSMR. Solute carrier family 12 member 5 (Homo sapiens), Q9H2X9. 190,000 compounds, 2.2% hits. KCC2 cells, thallium flux FluoZin-2 fluorescence. B-score of Tl+ flux slope (higher = more flux/activation; lower = inhibition) at 10 µM. AID 1456, 2008;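 active = thallium flux slope and its plate-corrected score both differing from the plate sample mean at a set confidence after two filtering rounds, in either direction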;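 note: slope of fluorescence scaled to starting intensity during 10 to 20 s after thallium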
# HSV augment – enhancers of HSV replication in host cells, fold increase, host cell viability. maximum fold increase. 220,000 compounds, 0.005% hits. HSV replication augmentation in cells; in the data active = maximum fold increase above about 1.5; inconclusive = no clear call, values can overlap the other calls; tested in PC3 cells
# ROMK mod – ROMK potassium channel modulators, primary screen, cell-based, thallium flux, MLSMR library. Tet-inducible ROMK, thallium flux fluorescence; actives lie on both sides. B-score at 10 µM. 130,000 compounds, 2% hits. AID 1918, 2009;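 active = signal ratio slope over the read window, or its plate-corrected B-score, at least 3 SD from the plate mean, either direction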;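 note: B-score of the F/F0 ratio slope over 7 to 12 s after thallium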
# Target sequence (P48048 whole entry, looked up): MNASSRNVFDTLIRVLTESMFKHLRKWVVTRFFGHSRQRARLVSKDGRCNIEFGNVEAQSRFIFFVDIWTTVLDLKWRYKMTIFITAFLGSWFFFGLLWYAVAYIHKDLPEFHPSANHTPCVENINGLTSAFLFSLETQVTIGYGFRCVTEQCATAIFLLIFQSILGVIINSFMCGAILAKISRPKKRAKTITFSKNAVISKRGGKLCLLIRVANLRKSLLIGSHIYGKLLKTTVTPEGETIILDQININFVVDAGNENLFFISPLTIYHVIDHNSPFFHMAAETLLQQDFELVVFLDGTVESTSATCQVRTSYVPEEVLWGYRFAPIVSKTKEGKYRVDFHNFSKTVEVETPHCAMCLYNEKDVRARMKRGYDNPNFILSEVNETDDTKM
# Arbovirus inh – antivirals against arbovirus infection, primary screen, cell-based, full library, 10K replicate subset | arbovirus infection cell-based antiviral screen | inhibition, % at 10 µM | 200,000 compounds, 0.37% hits | AID 1251, 2008; in the data active = inhibition above about 30%
# KCC2 sec1 – KCC2 modulators in sodium-free buffer, confirmation, cell-based, HEK293 KCC2, thallium flux, secondary assay. normalised thallium flux (F/F0 slope) at 10 µM. 3,700 compounds, 15% hits. shares compounds with Cl transport mod. FluoZin2 fluorescence; active compounds read high;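 active = thallium flux slope above the same plate's solvent-only control mean plus 3 SD; inconclusive = the two replicate wells disagree; inactive = no significant difference from solvent-only control wells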
# KCC2 bumet counter – thallium flux persisting under bumetanide in KCC2 cells, confirmation, counter-screen for KCC2 modulator project, cell-based, HEK293 KCC2, FluoZin2, secondary assay 3 | shares compounds with Cl transport mod | HEK293-KCC2 + bumetanide/ouabain; active compounds read high | normalized thallium flux at 10 µM | 3,700 compounds, 49% hits;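 active = thallium entry rate above the same plate's blocked-transporter control wells by more than 3 SD; inconclusive = the two repeat wells disagree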;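 note: raw slope of fluorescence over initial fluorescence between 10 and 20 s after thallium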
# KCC2 sec2 – KCC2 modulators without ouabain present, confirmation, cell-based, HEK293 KCC2, thallium flux, FluoZin2, secondary assay 2; shares compounds with Cl transport mod; thallium flux FluoZin2 fluorescence; actives lie on both sides; F/F0 rise rate, 10–20 s post-thallium; normalized thallium flux at 10 µM; 3,700 compounds, 23% hits; AID 1715, 2009;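 active = thallium flux slope more than 3 SD above or below the plate's solvent-only control mean, mostly below; inconclusive = the two repeat wells disagreed; inactive = no significant shift from solvent-only controls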;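 note: raw slope with 0.1% DMSO as baseline and bumetanide as block control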
# HEK293 Tl flux – thallium flux modulation in parental HEK cells, confirmation, counter-screen for KCC2 modulator project, cell-based, counterscreen 1; HEK293 parental cells, thallium flux FluoZin2, ouabain; baseline-ratio fluorescence slope, 10–20 s after thallium; AID 1716, 2009; thallium flux rate (normalised fluorescence) at 10 µM; shares compounds with Cl transport mod; 3,700 compounds, 46% hits;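 active = thallium flux rate significantly above the same plate's solvent-only control wells, beyond their mean plus 3 SD; inconclusive = the two replicate wells gave conflicting results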
# KCC2 ouabain – KCC2 inhibitors and activators, ouabain retest, confirmation, HEK-KCC2 cells; shares compounds with Cl transport mod; HEK293-KCC2, thallium flux FluoZin2 fluorescence; bidirectional: low = inhibitor, high = activator; raw Tl+ flux slope (below DMSO = inhibition, above = activation) at 10 µM; 3,700 compounds, 48% hits;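 active = thallium flux slope beyond 3 SD from same-plate DMSO control mean in most replicates, usually higher, sometimes lower; inconclusive = repeat tests gave conflicting results; inactive = no significant difference from controls in most replicates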;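 note: slope of initial-normalized fluorescence between seconds 10 and 20 after thallium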
# HEK counter2 – native HEK Tl+ uptake effects, second counter-screen – HEK cells, counterscreen 2, counter-screen for KCC2 modulator project, confirmation | shares compounds with Cl transport mod | HEK293 parental, thallium flux FluoZin-2 fluorescence slope | thallium flux slope at 10 µM | 3,700 compounds, 33% hits | AID 1718, 2009;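 active = thallium flux slope above the same plate's solvent-control mean plus 3 SD in both duplicate wells; inconclusive = duplicate wells that disagreed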;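 note: run without ouabain in cells lacking the KCC2 cotransporter; slope of fluorescence scaled to its starting value between 10 and 20 s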
# * marks the source's active call; other numbers are inactive results; i = inactive; ? = inconclusive; · = no result shown.
SMILES,Measles CPE,Cl transport mod,HSV augment,ROMK mod,Arbovirus inh,KCC2 sec1,KCC2 bumet counter,KCC2 sec2,HEK293 Tl flux,KCC2 ouabain,HEK counter2
CC(C)Cn1c(=O)c(C(=O)N/N=C/c2cccc(F)c2)c(O)c2ccccc21,17,0.8,i,-0.11,7,·,·,·,·,·,·
COc1ccc(C(=O)Nc2nncs2)cc1S(=O)(=O)N1CC(c2ccccc2)CC1=O (stereo unspecified),22,·,i,·,16,0.0063,0.0051,0.029,0.0075,?,0.011
O=C(NCc1cccc(Br)c1)C1CC(c2ccccc2[N+](=O)[O-])=NO1 (stereo unspecified),·,·,i,·,·,·,·,·,·,·,·
c1ccc(-c2ccc(CN3C[C@@H]4C(c5ccccc5)C5(c6ccccc6)CC4(C5)[C@H]3c3ccccc3)cc2)cc1 (stereo partly specified),·,0.46,i,·,·,·,·,·,·,·,·
COC(=O)c1c(O)cc(C(C)(C)C)n(-c2ccc(F)cc2)c1=O,8,1.4,i,0.18,12,·,·,·,·,·,·
Cc1ccc(C)c(N(C(=O)CCC(=O)Nc2cc(C)on2)C(C(=O)NC2CCCC2)c2ccco2)c1 (stereo unspecified),8,-4.3*,i,·,-4,?,0.0043,?,0.0067,0.015,0.009
COc1cc(NC(=O)CCCl)cc(-n2cnnn2)c1,·,0.2,i,·,2,·,·,·,·,·,·
CCOc1ccc(NC(=O)c2ccccc2OC)cc1,14,-4.7*,·,·,5,0.0077,0.0051,0.03,0.0084,0.019,0.012
Cc1cc(C)c(NC(=O)c2ccc(CN3CCc4ccccc4C3)cc2)c(C)c1,1,0.1,i,-0.48,-9,·,·,·,·,·,·
COc1cc2c(cc1OC)C(C(=O)NCCN(C)C)C(c1cccs1)N(C)C2=O (stereo unspecified),·,0.97,i,0.23,-1,·,·,·,·,·,·
Cc1ccccc1OCC(=O)Nc1cccc(C(=O)O)c1,·,0.048,i,-0.14,4,·,·,·,·,·,·
Cc1ccc(-c2nc(=S)c3c(n2Cc2ccco2)CC(C)(C)OC3)cc1,9,·,i,-0.0017,3,0.017*,0.025*,0.033,0.011*,0.028,0.012*
O=C(CC12CC3CC(CC(C3)C1)C2)NCC(c1ccc(F)cc1)N1CCOCC1 (stereo unspecified),·,0.055,i,0.44,8,·,·,·,·,·,·
COc1ccc(OC)c(NC(=O)CC(NC(C)=O)c2ccccc2)c1 (stereo unspecified),·,1.3,i,1.3,3,·,·,·,·,·,·
CCCCn1c(NC(=O)c2ccco2)c(S(=O)(=O)c2ccc(C)cc2)c2nc3ccccc3nc21,4,-0.97,i,1.2,-14,·,·,·,·,·,·
CC(=O)CC(C)(C)NC(C)=S,·,0.7,i,·,·,·,·,·,·,·,·
CCOc1cccc(-c2nnc3sc(COc4ccc(Cl)cc4)nn23)c1,12,-3.6*,i,·,1,0.019,0.0046,0.028,0.0072,0.014,0.01
CN(C)c1ccc(C(C#N)c2ccccc2)nn1 (stereo unspecified),·,0.2,i,-0.052,4,·,·,·,·,·,·
COC(=O)c1cnc(Oc2c(Cl)cc(N)cc2Cl)cc1C(F)(F)F,·,-2,i,-0.59,·,·,·,·,·,·,·
COc1ccccc1/C(C)=N/NC(=S)NCc1ccccc1,·,6.9*,i,-0.43,-5,0.0067,0.015*,0.031,0.015*,?,0.014*
Cc1ccc2oc(-c3ccc(C)c(NC(=S)NC(=O)c4cccs4)c3)nc2c1,59*,4.6*,i,·,-30,0.011,0.012*,0.034,?,?,0.011
CCOC(=O)Cn1nc(Cc2ccccc2)c2ccccc2c1=O,14,-0.02,i,·,-1,·,·,·,·,·,·
CCn1c(SCC(=O)Nc2nc3ccccc3s2)nc2c(c1=O)SC(C)C2 (stereo unspecified),1,-4.1*,i,·,-1,0.0072,0.0052,0.03,0.0057*,0.02*,0.0091
O=C(Nc1cccc(-c2nnn(CC(=O)N3CCc4ccccc4C3)n2)c1)C1CCC1,10,·,i,-0.34,-5,0.017,0.0043,?,?,0.014*,0.01
COc1ccc(CCNC(=O)c2ccc(Cl)cc2Cl)cc1,15,-0.037,i,-0.72,-6,·,·,·,·,·,·
SMILES,Measles CPE,Cl transport mod,HSV augment,ROMK mod,Arbovirus inh,KCC2 sec1,KCC2 bumet counter,KCC2 sec2,HEK293 Tl flux,KCC2 ouabain,HEK counter2
CCCCCCCCCC(=O)NNC(=O)c1c(O)c2ccccc2n(CCC)c1=O,·,3.9*,i,-0.014,-13,0.015,0.0099*,0.03,0.0092*,0.018,0.012
CCCCn1c(=S)[nH]c2ccc(N3CCOCC3)cc2c1=O,·,12*,i,0.47,-17,0.014*,0.031*,0.034,0.03*,0.032*,0.016*
Cc1cc(=S)[nH]c2ccccc12,3,5.8*,·,-0.012,-3,0.0084,0.015*,0.029,0.015*,?,0.015*
CCc1n[nH]c(=S)n1/N=C/c1ccc(N(C)c2ccccc2)cc1,·,9.5*,i,-0.22,-2,0.0098,0.019*,0.032,0.029*,0.026*,0.012
O=C(COC(=O)Cc1ccccc1F)Nc1cccc(F)c1,·,-0.29,i,-0.041,3,·,·,·,·,·,·
COCCNC(=S)N1CCC(NC(=O)Nc2ccc(C)cc2)CC1,·,0.015,i,-0.47,-4,·,·,·,·,·,·
C=CCn1c(SCCCc2ccccc2)nc2c1c(=O)[nH]c(=O)n2C,8,-3.7*,·,·,-13,0.0073,0.0044,0.033,?,0.019,0.01
